Data published in the supplement of paper PMC11634586.
Counter-ions that a name gives are not always drawn.

Each compound was assayed on NCI-H1688 (assay: inhibition of cell viability relative to untreated control (fraction); higher = stronger growth inhibition, active = 0.5 or more). Conditions: 30 µM; 24 h.
Outline: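 NCI-H1688 small cell lung cancer cells were seeded at 3 × 10^3 cells/well in 96-well plates and treated 24 h later with a natural compound library (TargetMol) at 30 µM for 24 h, at 37°C with 5% CO2. Viability was read in triplicate with Cell Counting Kit-8 as absorbance at 450 nm. Inhibition of cell viability is expressed as a fraction, derived from viability normalised to the untreated control.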

Compound | inhibition of cell viability
OC[C@H]1O[C@H](OC[C@H]2O[C@H](OC[C@H]3O[C@H](O[C@]4(CO)O[C@H](CO)[C@@H](O)[C@@H]4O)[C@H](O)[C@@H](O)[C@@H]3O)[C@H](O)[C@@H](O)[C@H]2O)[C@H](O)[C@@H](O)[C@H]1O [D-Stachyose tetrahydrate] | -0.0317 (inactive)
COc1ccc(-c2cc(=O)c3c(OC)c(OC)c(OC)c(OC)c3o2)cc1OC [Nobiletin] | 0.293 (inactive)
CC1=CC(=O)CC(C)(C)[C@@]1(O)/C=C/C(C)=C\C(=O)O [Abscisic acid] | -0.139 (inactive)
C[C@@H]1O[C@@H](O[C@@H]2[C@@H](O)[C@H](OCCc3ccc(O)c(O)c3)O[C@H](CO)[C@H]2OC(=O)/C=C/c2ccc(O)c(O)c2)[C@H](O)[C@H](O)[C@H]1O [Verbascoside] | 0.0855 (inactive)
C=C1C(=O)[C@]23[C@H](CC[C@@H]1[C@@H]2O)[C@]12CO[C@@]3(O)[C@H](O)[C@H]1C(C)(C)CC[C@@H]2O [Rubescensin A] | 0.984 (active)
O=C(O)[C@H]1O[C@@H](Oc2cc3oc(-c4ccccc4)cc(=O)c3c(O)c2O)[C@H](O)[C@@H](O)[C@@H]1O [Baicalin] | -0.127 (inactive)
C[C@@H]1C(=O)O[C@H]2C[C@@]34[C@H]5C[C@@H](C(C)(C)C)[C@]36[C@@H](OC(=O)[C@@H]6O)O[C@@]4(C(=O)O5)[C@]21O [Ginkgolide A] | -0.028 (inactive)
N[C@@H](Cc1cc(I)c(Oc2cc(I)c(O)c(I)c2)c(I)c1)C(=O)O [L-Thyroxine] | 0.22 (inactive)
COc1cc2ccc(=O)oc2c(O)c1O [Fraxetin] | -0.0287 (inactive)
COc1ccc(-c2coc3cc(O)cc(O)c3c2=O)cc1 [Biochanin A] | -0.0526 (inactive)
CC(=O)OCC(=O)[C@@]1(O)CC[C@H]2[C@@H]3CCC4=CC(=O)C=C[C@]4(C)[C@@]3(Cl)[C@@H](Cl)C[C@@]21C [Dichlorisone Acetate] | -0.129 (inactive)
N[C@@H](Cc1cc(I)c(Oc2ccc(O)c(I)c2)c(I)c1)C(=O)O [Lyothyronine] | 0.0198 (inactive)
O=C1c2ccccc2C(=O)c2c1ccc(O)c2O [Alizarin] | 0.344 (inactive)
Cc1coc2c1C(=O)C(=O)c1c-2ccc2c(C)cccc12 [Tanshinone I] | 0.929 (active)
CCc1c2c(nc3ccc(OC(=O)N4CCC(N5CCCCC5)CC4)cc13)-c1cc3c(c(=O)n1C2)COC(=O)[C@]3(O)CC [Irinotecan hydrochloride trihydrate] | 0.311 (inactive)
O=C(O[C@@H]1Cc2c(O)cc(O)cc2O[C@@H]1c1ccc(O)c(O)c1)c1cc(O)c(O)c(O)c1 [(-)-Epicatechin gallate] | 0.121 (inactive)
C[n+]1cccc(C(=O)[O-])c1 [Trigonelline] | -0.0163 (inactive)
COc1ccc(-c2cc(=O)c3c(O)cc(O[C@@H]4O[C@H](CO[C@@H]5O[C@@H](C)[C@H](O)[C@@H](O)[C@H]5O)[C@@H](O)[C@H](O)[C@H]4O)cc3o2)cc1O [Diosmin] | -0.00104 (inactive)
C=C[C@H]1[C@H](O[C@@H]2O[C@H](CO)[C@@H](O)[C@H](O)[C@H]2O)OC=C2C(=O)OCC[C@]21O [Swertiamarin] | -0.0605 (inactive)

Compound | inhibition of cell viability
C[C@@H]1O[C@@H](Oc2c(-c3ccc(O)c(O)c3)oc3cc(O)cc(O)c3c2=O)[C@H](O)[C@H](O)[C@H]1O [Quercitrin] | 0.325 (inactive)
Cc1ccc(C(C)C)cc2c(C)ccc1-2 [Guaiazulene] | 0.0813 (inactive)
COc1c(O)cc2c(c1O)[C@@H]1O[C@H](CO)[C@@H](O)[C@H](O)[C@H]1OC2=O [Bengenin] | 0.0368 (inactive)
C[C@H](CCC(=O)O)[C@H]1CC[C@H]2[C@@H]3CC[C@@H]4C[C@H](O)CC[C@]4(C)[C@H]3CC[C@]12C [Lithocholic acid] | -0.0194 (inactive)
COc1ccc([C@@H]2CC(=O)c3c(O)cc(O[C@@H]4O[C@H](CO[C@@H]5O[C@@H](C)[C@H](O)[C@@H](O)[C@H]5O)[C@@H](O)[C@H](O)[C@H]4O)cc3O2)cc1O [Hesperidin] | 0.0198 (inactive)
O=C1c2c(O)cccc2C([C@@H]2O[C@H](CO)[C@@H](O)[C@H](O)[C@H]2O)c2cc(CO)cc(O)c21 (stereo partly drawn) [Aloin] | -0.014 (inactive)
CN[C@@H]1[C@H](O)[C@H](NC)[C@H]2O[C@@]3(O)C(=O)C[C@@H](C)O[C@H]3O[C@@H]2[C@H]1O [Spectinomycin dihydrochloride] | 0.186 (inactive)
NC[C@@H]1O[C@H](O[C@H]2[C@@H](O)[C@H](O[C@@H]3[C@@H](O)[C@H](N)C[C@H](N)[C@H]3O[C@H]3O[C@H](CO)[C@@H](O)[C@H](O)[C@H]3N)O[C@@H]2CO)[C@H](N)[C@@H](O)[C@@H]1O [Paromomycin Sulfate] | -0.0298 (inactive)
COc1c2occc2c(OC)c2c(=O)cc(C)oc12 [Khellin] | 0.168 (inactive)
CC(C)=CCC[C@](C)(O[C@@H]1O[C@H](CO)[C@@H](O)[C@H](O)[C@H]1O)[C@H]1CC[C@]2(C)[C@@H]1[C@H](O)C[C@@H]1[C@@]3(C)CC[C@H](O)C(C)(C)[C@@H]3[C@@H](O[C@@H]3O[C@H](CO)[C@@H](O)[C@H](O)[C@H]3O)C[C@]12C [Ginsenoside Rg1] | -0.0362 (inactive)
C[C@H]1CC[C@@]2(OC1)O[C@H]1C[C@H]3[C@@H]4CC[C@@H]5C[C@@H](O)CC[C@]5(C)[C@H]4CC[C@]3(C)[C@H]1[C@@H]2C [Sarsasapogenin] | -0.0422 (inactive)
CC12CCC(CC1=O)C2(C)C [D-Camphor] | 0.123 (inactive)
CC(=O)OC1CC2CCC1(C)C2(C)C (stereo not drawn) [Bornyl acetate] | -0.214 (inactive)
C=C1CC[C@H]2C(=C)CC[C@H]3C(=C)C(=O)O[C@@H]3[C@@H]12 [Dehydrocostus Lactone] | 0.992 (active)
CC1OC(OC2C(OC3CCC4(C)C(CCC5(C)C4CC=C4C6CC(C)(C)CCC6(C(=O)OC6OC(COC7OC(CO)C(O)C(O)C7O)C(O)C(O)C6O)CCC45C)C3(C)CO)OCC(O)C2O)C(O)C(O)C1O (stereo not drawn) [Dipsacoside B] | 0.235 (inactive)
CC(=O)OC/C=C(C)/C=C/C=C(C)/C=C/C1=C(C)CCCC1(C)C [Retinyl acetate] | -0.265 (inactive)
CC1(C)CC[C@]2(C)CC[C@]3(C)C(=CC[C@@H]4[C@@]5(C)CC[C@@H](O)[C@](C)(C(=O)O)[C@@H]5CC[C@]43C)[C@@H]2C1 | 0.314 (inactive)
CC(C)=CCC[C@](C)(O[C@@H]1O[C@H](CO)[C@@H](O)[C@H](O)[C@H]1O)[C@H]1CC[C@]2(C)[C@@H]1[C@H](O)C[C@@H]1[C@@]3(C)CC[C@H](O[C@@H]4O[C@H](CO)[C@@H](O)[C@H](O)[C@H]4O[C@@H]4O[C@H](CO)[C@@H](O)[C@H](O)[C@H]4O)C(C)(C)[C@@H]3CC[C@]12C [Ginsenoside Rd] | 0.03 (inactive)
CCCCCCCCCC[C@H](C(=O)O)[C@]1(C(=O)O)CCC(=O)O1 [Spiculisporic Acid] | 0.104 (inactive)
